rCAG RNA binder = molecules binding r(CAG) RNA repeats; inhibition, % at 3 µM; r(CAG) RNA repeat, TO-PRO-1 dye displacement fluorescence; AID 651821; 370,000 tested, 1.3% active;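 active = inhibition above the plate cutoff, the mean of all test compounds on that plate plus 3 SD, cut at about 35% in these data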;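 also: 0% = DMSO alone and 100% = 100 µM mitoxantrone as full dye displacement; higher means more dye released from RNA so lower well fluorescence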
MsrA act = bovine methionine sulfoxide reductase A activation | activation, % at 10.6 µM | purified bovine MsrA, absorbance read-out | 360,000 tested, 0.3% active | AID 602163; in the data active = activation above about 7.5%;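 also: 0% = vehicle and 100% = reference activator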
HGIII-sPLA2 inh = Blocks human group III sPLA2 activity; Q9NZ20; AID 743126; 370,000 tested, 0.56% active; QFRET BODIPY PC-A2 liposome hydrolysis, fluorescence; inhibition, % at 12.2 µM;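 active = inhibition above mean plus 3 SD of compounds lying within the high and low control bounds, cut at about 19% in these data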;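 also: 0% = median of test compound wells and 100% = no enzyme DMSO wells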
Target sequence (Q9NZ20 whole entry, looked up): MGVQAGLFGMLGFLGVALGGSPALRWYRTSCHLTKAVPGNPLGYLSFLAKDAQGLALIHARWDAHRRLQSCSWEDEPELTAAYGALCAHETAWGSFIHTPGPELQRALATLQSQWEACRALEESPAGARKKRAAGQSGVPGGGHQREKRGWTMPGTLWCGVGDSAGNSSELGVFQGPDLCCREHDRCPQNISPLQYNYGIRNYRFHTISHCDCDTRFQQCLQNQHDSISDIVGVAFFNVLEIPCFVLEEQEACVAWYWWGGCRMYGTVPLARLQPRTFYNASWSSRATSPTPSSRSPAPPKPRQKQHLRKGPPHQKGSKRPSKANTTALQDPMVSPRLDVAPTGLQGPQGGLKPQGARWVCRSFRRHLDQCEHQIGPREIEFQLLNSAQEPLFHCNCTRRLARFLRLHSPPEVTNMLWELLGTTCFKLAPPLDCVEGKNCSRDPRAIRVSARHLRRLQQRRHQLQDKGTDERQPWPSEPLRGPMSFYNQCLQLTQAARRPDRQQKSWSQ
MsrA inhibitor = inhibits bovine methionine sulfoxide reductase A; purified bovine MsrA, absorbance read-out; inhibition, % at 15.5 µM; 360,000 tested, 0.75% active; AID 651718; in the data active = inhibition above about 4.5%;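 also: 0% = vehicle wells with enzyme and 100% = reference inhibitor wells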
rCAG bind conf = r(CAG) RNA repeat binding, confirmation. TO-PRO-1 dye displacement fluorescence. inhibition, % at 3 µM. 4,300 tested, 70% active. shares compounds with rCAG RNA binder. AID 652065;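 active = inhibition above a per-plate cutoff, the mean inhibition of sample wells plus 3 SD, cut at about 35% in these data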;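 also: loss of TO-PRO-1 fluorescence as compound displaces dye from 1x1 AA loop RNA; 0% = DMSO only wells and 100% = 100 µM mitoxantrone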
dCAG dye counter = disrupts DNA CAG TO-PRO-1 complex, flagging rCAG hits; shares compounds with rCAG RNA binder; d(CAG) DNA oligo TO-PRO-1 dye displacement, fluorescence; inhibition, % at 3 µM; 4,300 tested, 94% active; AID 652068;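 active = inhibition above its plate's cutoff, the mean test-well inhibition plus 3 SD, cut at about 4.8% in these data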;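 also: 0% = DNA dye mix with DMSO and 100% = 100 µM mitoxantrone; hits displace the dye from DNA and so lower well fluorescence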
dCAG dye DR = disrupts DNA CAG TO-PRO-1 complex in dose response | 250 tested, 20% active | IC50, µM | AID 686960 | shares compounds with rCAG RNA binder | DNA CAG/GTC duplex TO-PRO-1 dye displacement fluorescence; in the data active = IC50 below about 10 µM
Active calls of the source: *; i = inactive; . = no result shown. Rows were chosen to be rich in hits. Some 2.8% of all compounds tested hit in one or more screens of this group.

SMILES | rCAG RNA binder | MsrA act | HGIII-sPLA2 inh | MsrA inhibitor | rCAG bind conf | dCAG dye counter | others
C=CCOc1ccc(/C=N\NC(N)=S)cc1 | 1 | -6 | 11 | 2 | . | .
O=C(CSc1ccc2ccccc2c1)Nc1ccc(S(=O)(=O)Nc2nccs2)cc1 | 74* | -1 | -106 | -1 | 71* | 36*
CCn1nc(NS(=O)(=O)c2ccc(NC(C)=O)cc2)c2cc3cccc(C)c3nc21 | 39* | -3 | -12 | 3 | 19 | 4
COc1cc(/C=C2\SC(=S)N(CC(=O)O)C2=O)ccc1OC(=O)c1ccco1 | 46* | -2 | -18 | 1 | 45* | 13*
Cc1c(Cl)cccc1NC(=S)NCCC(c1ccccc1)c1ccccc1 | 4 | 7 | -12 | 0 | . | .
C=CCn1c(COc2ccccc2)nnc1SCC(=O)c1ccc(OC)cc1 | 2 | . | -50 | . | . | .
CCCCC(=O)N1CC(=O)Nc2ccc(F)cc2C1c1ccccc1 (stereo not drawn) | -6 | -2 | 1 | 0 | . | .
Cc1ccc(S(=O)(=O)N2[C@@H](c3cccc(Cl)c3)C(C(=O)O)=CC[C@H]2c2ccc3c(c2)OCO3)cc1 | 67* | -3 | -21 | 0 | 69* | 31*
O=C1NC(=O)/C(=C\c2ccc(OCc3ccccc3)cc2)S1 | 19 | -3 | -9 | 1 | . | .
COc1cc2[nH]c(=S)nc(Nc3ccc(NC(C)=O)cc3)c2cc1OC | 37* | -1 | -5 | 3 | 8 | 6.4*
N#CCc1c(C#N)c(N)nc(N2CCN(c3ccc(F)cc3)CC2)c1C#N | 10 | -2 | -14 | 3 | . | .
CCCCc1c(O)nc(SCC(=O)Nc2cccc3ccccc23)n(-c2ccccc2OC)c1=O | 35* | -3 | -3 | 0 | 27 | 7.8*
Cc1ccc2c(nc3s/c(=C\c4ccc(-c5ccccc5C(=O)O)o4)c(=O)n32)c1C | 54* | -1 | 2 | 1 | 89* | 75*
O=C(N/N=C/C(Cl)=C\c1ccccc1)c1ccco1 | 0 | -5 | -7 | 4 | . | .
O=C(N/N=C/c1ccc(F)cc1)c1cc(-c2ccco2)nc2ccccc12 | 45* | -10 | -2 | 1 | 47* | 30*
Cc1sc2c(c1C)C(O)=C(C(=O)Nc1ccccc1)S(=O)(=O)N2C | 43* | -5 | -13 | 2 | 27 | 6.9*
CCOC(=O)c1cc(C)nc(N2CCCCC2)c1C#N | -6 | -5 | 4 | 1 | . | .
CCOC(=O)c1c(C)n(S(=O)(=O)c2ccc(C)cc2)c2ccc(O)c(C(=O)O)c12 | 66* | 4 | -44 | -1 | 64* | 27*
Cc1ccc(NC(=S)NNC(=S)Nc2cccc(C(F)(F)F)c2)cc1 | 16 | -2 | 11 | 1 | . | .
O=C(CSc1nc(O)c(Cc2ccccc2)c(=O)[nH]1)Nc1nnc(SCc2ccccc2)s1 | 53* | -4 | -8 | 0 | 28 | 7.5*
Cc1cc(=O)n(CCc2ccccc2)c(O)c1C#N | 64* | 1 | -13 | 2 | 11 | 4.4*
CCOc1ccc(/C=C/c2nc(C#N)c(NCCCOC)o2)cc1 | -3 | -1 | 5 | 4 | . | .
Cc1ccnc(NS(=O)(=O)c2ccc(NC(=O)c3cc(-c4ccc(Br)cc4)nc4ccccc34)cc2)n1 | 39* | -5 | -11 | 0 | 72* | 33* | dCAG dye DR=i
O=C1Cc2cc(S(=O)(=O)Nc3ccc(F)cc3Cl)ccc2N1 | 9 | -1 | -15 | 1 | . | .
COc1cc(NC(=O)c2ccccc2Cl)ccc1NC(=O)c1ccco1 | 1 | -1 | -1 | 1 | . | .
SMILES | rCAG RNA binder | MsrA act | HGIII-sPLA2 inh | MsrA inhibitor | rCAG bind conf | dCAG dye counter | others
CCOC(=O)c1c(NC(=O)C2C3C=CC(C3)C2C(=O)O)sc2c1CCC(CC)C2 (stereo not drawn) | 38* | -8 | -33 | 1 | 64* | 24*
CCC(NC(=O)CCc1c(C)c2cc3c(-c4ccccc4)coc3cc2oc1=O)C(=O)O (stereo not drawn) | 37* | -2 | -12 | 2 | 42* | 9.4*
O=C(O)c1cccc(-c2ccccc2)c1O | 4 | 1 | 2 | 0 | . | .
Cc1ccc(S(=O)(=O)N/N=C/c2ccc(OS(=O)(=O)c3ccc(C)c([N+](=O)[O-])c3)cc2)cc1 | 35* | -1 | -31 | 0 | 50* | 15*
O=C(Nc1ccc(S(=O)(=O)NC2=NCCCCC2)cc1)c1cccc(S(=O)(=O)N2CCOCC2)c1 | 6 | -1 | -4 | -1 | . | .
C[C@H]1[C@H](c2ccccc2)Oc2ccc(Cl)cc2S(=O)(=O)N1C[C@@H]1CCCN1C(=O)OC(C)(C)C | 2 | . | 9 | -1 | . | .
O=C(Nc1ccccc1C(=O)Nc1nnc(C(F)(F)F)s1)c1ccccc1Cl | 65* | -2 | -21 | 0 | 71* | 30*
CC(=O)Nc1cccc(C(=O)OC(C)C(=O)Nc2ccc(S(=O)(=O)N3CCCC3)cc2)c1 (stereo not drawn) | 5 | -1 | -10 | -1 | . | .
COC(=O)c1sccc1NC(=O)CSc1ccccc1NS(=O)(=O)c1ccc(Cl)cc1 | 32 | -2 | -78 | 0 | . | .
Cc1ccccc1NC(=O)CN1C(=O)N/C(=C\c2ccccc2OCc2ccc(C(=O)O)cc2)C1=O | 43* | 2 | -6 | 4 | 29 | 7.8*
O=C(N/N=C/c1cc([N+](=O)[O-])cc([N+](=O)[O-])c1O)C(O)(c1ccccc1)c1ccccc1 | 68* | -1 | 10 | 1 | 71* | 30*
O=C(O)c1c(C(=O)N2N=C3/C(=C/c4ccccc4)CCCC3C2c2ccccc2)cccc1[N+](=O)[O-] (stereo not drawn) | 35* | -8 | -13 | 1 | 56* | 17*
CCC(=O)NC(=S)Nc1ccccc1OC | -2 | -2 | 1 | 0 | . | .
O=c1[nH]c(=S)[nH]c2c1C(c1ccc(Br)cc1)c1c([nH]c(=S)[nH]c1=O)O2 | 87* | -5 | -26 | 0 | 84* | 48*
CCOc1ccc(-c2cc(NC(=O)c3c(F)cccc3F)c(C(=O)O)s2)cc1 | 83* | -13 | -36 | 3 | 85* | 44*
Cc1nn(CCOc2ccccc2)c(=O)n1-c1ccc(Cl)cc1 | -4 | 0 | 0 | 0 | . | .
Cc1ccc(C(=O)NCc2cccs2)cc1S(=O)(=O)N1CCCCC1 | -2 | -5 | 2 | 0 | . | .
Cc1ccsc1/C=N/NC(=O)c1cccc(S(=O)(=O)Nc2ccccc2Cl)c1 | 47* | -8 | -12 | 1 | 40* | 14*
C[C@@H]1CCCCO[C@H](CN(C)C)[C@H](C)CN([C@@H](C)CO)C(=O)c2cc(NC(=O)Nc3ccc(C(F)(F)F)cc3)ccc2O1 | 3 | 1 | -24 | -2 | . | .
N#C/C(=C(/O)C(Cl)(Cl)Cl)c1nc2ccccc2[nH]1 | 0 | -3 | -5 | 4 | . | .
Cc1ccc(S(=O)(=O)N2[C@@H](c3ccccc3F)C(C(=O)O)=CC[C@H]2c2cccs2)cc1 | 45* | -2 | -9 | -1 | 46* | 12*
Cc1nnc(NC(=O)Nc2cccc(Cl)c2)s1 | 50* | 2 | -11 | -1 | 9 | 12*
CC(C)=C1C(=O)NN(c2ccc(C)c(Cl)c2)C1=O | 94* | -3 | 2 | 0 | 23 | 8.1*

Screens: PubChem, The Scripps Research Institute Molecular Screening Center
